MEP2 TOR yeast = modulators of MEP2-GFP levels in yeast, primary screen, S. cerevisiae, multiplex flow cytometry, MLPCN library; GFP response vs DMSO, % at 10 µM; AID 2016, 2009; S. cerevisiae MEP2-GFP strain, 3 h; 100% = DMSO control level; 0.51% of 330,000 active;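 active = GFP response versus DMSO above a set limit, roughly screen mean plus 3 SD, cut at about 180% in these data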;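 also: median GFP fluorescence of the barcode-gated MEP2-GFP cells per well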
AGP1 TOR yeast = modulators of AGP1-GFP expression in yeast TOR pathway, primary screen, cell-based, multiplex flow cytometry, S. cerevisiae, MLPCN library; 0.02% of 320,000 active; GFP response vs DMSO, % at 10 µM; 3 h; GFP as percent of DMSO wells;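 active = GFP response relative to DMSO above a set limit, near screen average plus 3 SD, cut at about 150% in these data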;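 also: median GFP channel fluorescence of the gated AGP1 strain per well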
CIT2-GFP yeast = modulators of CIT2-GFP expression in yeast, primary screen, S. cerevisiae, GFP fusion, multiplex flow cytometry, MLPCN library | S. cerevisiae CIT2-GFP strain, 3 h; 100 means same as DMSO wells | GFP response vs DMSO, % at 10 µM | 0.065% of 320,000 active | AID 2029, 2009;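 active = GFP response relative to DMSO above a set limit, near the screen mean plus 3 SD, cut at about 150% in these data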;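 also: ratio of well median GFP fluorescence to mean of DMSO wells on the plate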
VLA-4 inh = inhibition in human VLA-4 binding assay, primary screen, VLA-4 allosteric modulator project, MLPCN library, flow cytometry, VLA-4 expressing cells; Integrin alpha-4 (Homo sapiens), P13612; inhibition, % (about 7 µM as worked out from the volumes in the protocol); ligand binding flow cytometry; AID 2557, 2010; 0.2% of 330,000 active; in the data active = inhibition above about 50%
LAP4-GFP MLPCN = modulators of LAP4-GFP expression in yeast, primary screen, S. cerevisiae, multiplex flow cytometry, MLPCN library; 3 h; median GFP as percent of DMSO wells; GFP response vs DMSO, % at 10 µM; 0.34% of 320,000 active; AID 2023, 2009;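 active = GFP response vs DMSO above a set limit, about the screen mean plus 3 SD, cut at about 150% in these data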
RPL19A TOR yeast = RPL19A-GFP expression modulators in yeast, primary screen, cell-based, S. cerevisiae, multiplex flow cytometry, MLPCN; percent response vs DMSO, % at 10 µM; S. cerevisiae RPL19A-GFP strain, 3 h; stronger effect = lower value; 0.3% of 330,000 active; AID 2025, 2009;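 active = percent response vs DMSO below 50%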;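 also: median channel GFP fluorescence of the barcoded RPL19A-GFP strain; ratio of sample median GFP to plate DMSO average so 100% = DMSO; lower means less RPL19A-GFP as with rapamycin TOR inhibition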
VLA-4 mod pick = retest of VLA-4 allosteric modulators, confirmation, cell-based, cherry-picked plates, U937, HUTS-21 LIBS antibody; U937 cells, HUTS-21 LIBS mAb binding, flow cytometry; LDV ligand present at threefold Kd; 2% of 1,300 active; shares compounds with VLA-4 inh; inhibition, % at 6.7 µM; in the data active = inhibition above about 40%;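 also: 0% = ligand without compound and 100% = no ligand background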
* marks the source's active call; other numbers are inactive results; nt = no result shown. A selection: hits, their analogues and other compounds. The true share with any hit is near 1.1%.

SMILES | MEP2 TOR yeast | AGP1 TOR yeast | CIT2-GFP yeast | VLA-4 inh | LAP4-GFP MLPCN | RPL19A TOR yeast | VLA-4 mod pick
CC1CC(C)CN(C(=O)c2ccc(C(=O)c3ccccc3)cc2)C1 (stereo not drawn) | 93.9 | 94.1 | 92.6 | 28.7 | 87.3 | 90.7 | nt
c1ccc(-c2ncnc3cc4n(c23)CCC4)cc1 | 99.8 | 100.3 | 95.8 | 61.0* | 99.2 | 101.0 | -1.1
O=C(NCCN1CCOCC1)/C(=C\c1ccccc1Cl)NC(=O)c1ccccc1 | 106.5 | 98.0 | 97.0 | 5.9 | 101.3 | 101.8 | nt
COc1ccc(C(CNC(=O)c2ccc(S(=O)(=O)N3CC(C)CC(C)C3)cc2)N(C)C)cc1 (stereo not drawn) | 108.0 | 101.6 | 108.9 | 8.9 | 91.5 | 100.8 | nt
COc1ccc(Cl)cc1NC(=O)CN(C)CC(=O)NCc1cccs1 | 112.3 | 106.1 | 95.5 | 2.9 | 111.7 | 108.2 | nt
CCOc1ccc(NC(=O)COC(=O)c2c(OC)cccc2OC)cc1 | 108.2 | 108.0 | 104.2 | -6.1 | 101.8 | 103.2 | -15.7
O=[N+]([O-])c1cccnc1S(=O)(=O)c1ccccc1 | 96.1 | 103.6 | 102.1 | -6.0 | 127.8 | 97.5 | nt
CCC(Cc1ccccc1)NC(=O)c1ccc2nc(N3CCOCC3)sc2c1 (stereo not drawn) | 98.8 | 99.5 | 92.9 | 10.5 | 102.4 | 99.2 | 3.3
CC(C)(C)C(O)C(Cc1ccccc1Cl)n1cncn1 (stereo not drawn) | 103.8 | 100.1 | 100.7 | -1.3 | 90.7 | 102.4 | nt
O=C(Nc1ccc(F)cc1F)c1ccc2nc(N3CCOCC3)sc2c1 | 102.2 | 92.8 | 89.3 | 32.5 | 104.2 | 100.0 | 14.3
CCC(C)(C)NC(=O)C(c1cccc(OC)c1OC)N(C(=O)CCC(=O)Nc1cc(C)on1)C(C)C (stereo not drawn) | 87.1 | 101.2 | 101.1 | 8.0 | 96.0 | 99.3 | nt
CCCCNc1c(-c2ccc(-c3cccc(Cl)c3)cc2)nc2ccccn12 | 100.5 | 85.2 | 80.0 | -7.7 | 138.9 | 87.0 | nt
CC(=O)c1cc2c(cc1NC(=O)CN1Cc3ccccc3C1=O)OCO2 | 105.8 | 108.4 | 109.4 | -9.7 | 113.9 | 104.2 | nt
CC(Sc1nnc(-c2cccnc2)o1)C(=O)NC1CCCC1 (stereo not drawn) | 93.3 | 95.3 | 102.1 | 20.6 | 91.1 | 98.6 | nt
Cc1ccc(CNC(=O)C2CCCN2S(=O)(=O)c2ccc(Cl)cc2)cc1 (stereo not drawn) | 100.8 | 88.1 | 107.7 | -5.6 | 83.8 | 89.5 | nt
CCN(C[C@H]1N[C@@](Cc2ccccc2)(C(=O)OC)[C@H]2C(=O)N(Cc3ccccc3)C(=O)[C@@H]12)C(=O)c1ccc(F)cc1 | 103.3 | 111.9 | 113.5 | 4.9 | 110.9 | 104.0 | 2.0
O=C(CN1C(=O)NC(c2ccc(F)cc2)C1=O)Nc1ccc2c(c1)OCCO2 (stereo not drawn) | 103.0 | 103.1 | 96.4 | -3.4 | 112.8 | 104.0 | nt
Cc1ccc(S(=O)(=O)N(C)CC(=O)Oc2ccc(-c3nnco3)cc2)cc1 | 101.0 | 102.3 | 103.7 | 3.1 | 100.3 | 95.8 | nt
O=C(Cn1cnc2ccccc2c1=O)N1CCN(S(=O)(=O)c2ccc(F)cc2)CC1 | 87.8 | 97.3 | 99.5 | -3.4 | 89.1 | 97.8 | nt
CSCCC(NC(=O)c1ccccc1Br)C(=O)NNC(=O)c1ccco1 (stereo not drawn) | 97.7 | 94.8 | 92.8 | 18.6 | 96.7 | 95.9 | nt
